Data: PubChem BioAssay (Tox21)
Records with an inconclusive call do not appear. Active and inactive are the calls of the source. Calls follow the shape of the full dose curve.

Target: Acetylcholinesterase (Homo sapiens) (UniProt P22303)
Experiment: Acetylcholinesterase (AChE) small molecule antagonists: fluorescence cell-based qHTS assay (AID 1347398); also: nearly all actives have a fitted effect of over 50% in size
Conditions: SH-SY5Y cells; Potency: AChE activity; outcome: AChE activity; series mostly up to 115 µM; activity change, negative = inhibition: at the top concentration
In short: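 SH-SY5Y, 2,000 cells/well, attached overnight; cmpd 30 min 37 C; acetylthiocholine/Thiolite Green cocktail 40 min RT; fluorescence Ex/Em 490/520 nm.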
% is scaled to controls: 0 for no effect and ±100 for the full control effect; potency is read from the fitted curve at half-maximal effect.

Sequence of Acetylcholinesterase (Homo sapiens) (P22303 whole entry, looked up): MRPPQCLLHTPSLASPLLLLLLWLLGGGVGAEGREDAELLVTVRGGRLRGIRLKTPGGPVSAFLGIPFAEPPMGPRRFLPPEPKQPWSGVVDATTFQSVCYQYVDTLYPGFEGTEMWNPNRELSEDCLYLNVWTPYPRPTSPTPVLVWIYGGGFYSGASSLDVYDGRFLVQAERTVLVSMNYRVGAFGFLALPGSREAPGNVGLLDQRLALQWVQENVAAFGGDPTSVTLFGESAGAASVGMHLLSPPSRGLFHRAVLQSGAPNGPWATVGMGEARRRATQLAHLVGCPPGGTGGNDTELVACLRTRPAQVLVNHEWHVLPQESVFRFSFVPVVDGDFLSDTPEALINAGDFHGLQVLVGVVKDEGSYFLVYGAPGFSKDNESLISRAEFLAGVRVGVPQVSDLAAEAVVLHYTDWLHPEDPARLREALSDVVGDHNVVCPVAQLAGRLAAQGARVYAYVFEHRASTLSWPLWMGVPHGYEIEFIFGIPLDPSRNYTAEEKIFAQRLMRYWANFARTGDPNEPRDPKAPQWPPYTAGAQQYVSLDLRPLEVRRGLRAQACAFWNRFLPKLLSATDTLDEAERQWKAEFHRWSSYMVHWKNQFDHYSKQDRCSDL

| Compound | activity change, negative = inhibition | Potency |
| --- | --- | --- |
| CCCCCCCCCCCCCCCCC(C(=O)O)C(O)(CC(=O)O)C(=O)O (stereo not given) | 8.62% [at 53.7 µM] (inactive) | – |
| Oc1c(Cl)cc(Cl)c(Cl)c1Cc1c(O)c(Cl)cc(Cl)c1Cl | -14.7% [at 53.7 µM] (inactive) | – |
| CCOC(=O)c1nc(C(Cl)(Cl)Cl)n(-c2ccc(Cl)cc2Cl)n1 | -18% (inactive) | – |
| CCCCCCCCCCCCOCCOS(=O)(=O)O | 2.5% (inactive) | – |
| CCCCC(CC)CNC(=O)CC(C)OC(=O)CCC(=O)O (stereo not given) | -0.672% [at 53.7 µM] (inactive) | – |
| C1CCC2(CCCCO2)OC1 | 0.562% (inactive) | – |
| CCCCCCCCCCCCCCCCCCOS(=O)(=O)O | 0.179% (inactive) | – |
| CN(C)CCOc1ccc(/C(=C(/CCCl)c2ccccc2)c2ccccc2)cc1 | -22.3% (inactive) | – |
| CC(C)CCCCCCCCCCCCCCC(=O)O | -10.3% (inactive) | – |
| O=S(=O)(c1ccc(OCc2ccccc2)cc1)c1ccccc1O | -1.82% (inactive) | – |
| COC(C(=O)O)c1ccccc1 (stereo not given) | 0.166% (inactive) | – |
| NC(=O)C1(N2CCCCC2)CCN(CCCN2c3ccccc3CCc3ccc(Cl)cc32)CC1 | -23.1% [at 53.7 µM] (inactive) | – |
| COc1cc2nc(N3CCN(C(=O)C4CCCO4)CC3)nc(N)c2cc1OC (stereo not given) | – | 12.3 µM (active) |
| O=C(Nc1ccc(Cl)c(Cl)c1)c1cc(Cl)cc(Cl)c1O | -0.259% (inactive) | – |
| CCCCCCCCOC(=O)c1cc(O)c(O)c(O)c1 | -17.1% (inactive) | – |
| CCCN(CCc1cccs1)[C@H]1CCc2c(O)cccc2C1 | – | 11 µM (active) |
| CCOC(=O)COc1cc(-n2ncc(C(F)(F)F)c(C)c2=O)c(F)cc1Cl | -1.02% (inactive) | – |
| CCN1/C(=C/C=C/c2sc3ccccc3[n+]2CC)Sc2ccccc21 | – | 6.74 µM (active) |
| CC(C)(C)c1ccc(N)cc1 | 1.77% (inactive) | – |
| O=C(Nc1ccc(S(=O)(=O)N2CCOCC2)cc1)c1cc(Cl)ccc1NS(=O)(=O)c1ccc(Cl)s1 | -1.68% [at 53.7 µM] (inactive) | – |
